Experimental data published in PubChem BioAssay (EPA / NIEHS).
Active and inactive are the calls of the source. The calls were made as follows: active = hit-call score of the fitted dose curve at least 0.9, where 1 is the maximum; inactive = score below 0.9.

How the values were obtained:
Conditions in all cases: mRNA level, 48 h; actives raise or lower the signal
[1] = read-out: ABC Transporter (ABCB1), ABCB1 (gene 5243); assay: LTEA_HepaRG_ABCB1: Life Technologies and Expression Analysis (LTEA) Assay for ABC Transporter (ABCB1) using HepaRG (AID 2283460)
How it was run: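 HepaRG, 48 h exposure, 8-pt half-log series from 100 uM, 0.5% DMSO vehicle, duplicates. Readout: ABCB1 transcript by Fluidigm TaqMan qRT-PCR, housekeeping-normalized; bidirectional curve fit vs DMSO baseline.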

[2] = read-out: growth arrest and DNA damage 45 (GADD45B), GADD45B (gene 4616); assay: LTEA_HepaRG_GADD45B: Life Technologies and Expression Analysis (LTEA) Assay for growth arrest and DNA damage 45 (GADD45B) using HepaRG (AID 2283461)
How it was run: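 Transcript level quantified by Fluidigm TaqMan qRT-PCR with three housekeeping genes for normalization, analyzed for up- or down-regulation against 0.5% DMSO. HepaRG cultures dosed 48 h at eight half-log concentrations up to 100 uM, duplicates.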

[3] = read-out: ABC Transporter (ABCC3), ABCC3 (gene 8714); assay: LTEA_HepaRG_ABCC3: Life Technologies and Expression Analysis (LTEA) Assay for ABC Transporter (ABCC3) using HepaRG (AID 2283462)
How it was run: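 Transcript level by TaqMan qRT-PCR, normalised to three housekeeping genes, fitted in both directions relative to vehicle. Chemicals tested in duplicate at eight half-log concentrations up to 100 uM for 48 h on HepaRG cells (0.5% DMSO).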

[4] = read-out: ABC Transporter (ABCB11), ABCB11 (gene 8647); assay: LTEA_HepaRG_ABCB11: Life Technologies and Expression Analysis (LTEA) Assay for ABC Transporter (ABCB11) using HepaRG (AID 2283463)
How it was run: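 HepaRG, 48 h exposure, 8-pt half-log CRC top 100 uM, 0.5% DMSO vehicle, duplicates. Readout: TaqMan qRT-PCR of ABCB11 mRNA, housekeeping-normalized (ACTB/GAPDH/POLR2A). Bidirectional fit vs DMSO baseline.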

[5] = read-out: ABC Transporter (ABCC2), ABCC2 (gene 1244); assay: LTEA_HepaRG_ABCC2: Life Technologies and Expression Analysis (LTEA) Assay for ABC Transporter (ABCC2) using HepaRG (AID 2283464)
How it was run: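 Endpoint is ABCC2 transcript level from qRT-PCR, normalized to three housekeeping genes and fitted bidirectionally relative to DMSO. Human HepaRG cells received test chemical for 48 h at up to 100 uM (8 points, half-log steps, 0.5% DMSO), duplicate wells.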

[6] = read-out: Broad substrate specificity ATP-binding cassette transporter ABCG2 (Homo sapiens) (UniProt Q9UNQ0); assay: LTEA_HepaRG_ABCG2: Life Technologies and Expression Analysis (LTEA) Assay for ABC Transporter (ABCG2) using HepaRG (AID 2283465)
How it was run: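 HepaRG, 48 h exposure, 8-pt half-log series from 100 uM, 0.5% DMSO vehicle, duplicates. Readout: ABCG2 transcript by qRT-PCR (Fluidigm array), housekeeping-normalized; bidirectional curve fit relative to DMSO baseline.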

[7] = read-out: ATP-citrate lyase (ACLY), ACLY (gene 47); assay: LTEA_HepaRG_ACLY: Life Technologies and Expression Analysis (LTEA) Assay for ATP-citrate lyase (ACLY) using HepaRG (AID 2283466)
How it was run: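 qRT-PCR readout of ACLY transcript after 48 h chemical treatment of HepaRG cells; expression normalized to three housekeeping genes. Eight-point half-log series, highest 100 uM, 0.5% DMSO vehicle. Gain or loss fitted against DMSO baseline.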

[8] = read-out: Peroxisomal acyl-coenzyme A oxidase 1 (ACOX1) gene, ACOX1 (gene 51); assay: LTEA_HepaRG_ACOX1: Life Technologies and Expression Analysis (LTEA) Assay for Peroxisomal acyl-coenzyme A oxidase 1 (ACOX1) gene using HepaRG (AID 2283467)
How it was run: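 HepaRG, 48 h chemical exposure, 8-pt half-log series from 100 uM top, 0.5% DMSO vehicle, duplicates. Readout: ACOX1 mRNA by Fluidigm qRT-PCR, housekeeping-normalized; bidirectional fit vs DMSO baseline.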

[9] = read-out: Alkaline Phosphatase, Placental (ALPP) gene, ALPP (gene 250); assay: LTEA_HepaRG_ALPP: Life Technologies and Expression Analysis (LTEA) Assay for Alkaline Phosphatase, Placental (ALPP) gene using HepaRG (AID 2283468)
How it was run: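 ALPP transcript level, measured by qRT-PCR and normalized to three housekeeping genes (ACTB, GAPDH, POLR2A), after 48 h dosing of differentiated HepaRG in serum-free induction medium. Top concentration 100 uM with half-log dilutions (8 points, 0.5% DMSO, duplicates); bidirectional fitting relative to DMSO.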

[10] = read-out: Bcl-2 (BAD) gene, BAD (gene 572); assay: LTEA_HepaRG_BAD: Life Technologies and Expression Analysis (LTEA) Assay for Bcl-2 (BAD) gene using HepaRG (AID 2283469)
How it was run: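 HepaRG, 48 h exposure, 8-pt half-log curve from 100 uM in 0.5% DMSO, duplicates. Readout: TaqMan qRT-PCR for BAD mRNA, housekeeping-normalised (ACTB/GAPDH/POLR2A); gain or loss fitted against DMSO baseline.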

[11] = read-out: Bcl-2 (BAX) gene, BAX (gene 581); assay: LTEA_HepaRG_BAX: Life Technologies and Expression Analysis (LTEA) Assay for Bcl-2 (BAX) gene using HepaRG (AID 2283470)
How it was run: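 qRT-PCR read-out of BAX mRNA, normalized to three housekeeping genes, after 48 h chemical exposure of human HepaRG cells in serum-free induction medium; eight-point half-log series, top 100 uM, 0.5% DMSO vehicle; bidirectional fit versus DMSO.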

[12] = read-out: Alpha-fetoprotein (AFP) gene, AFP (gene 174); assay: LTEA_HepaRG_AFP: Life Technologies and Expression Analysis (LTEA) Assay for Alpha-fetoprotein (AFP) gene using HepaRG (AID 2283472)
How it was run: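 qRT-PCR (Fluidigm TaqMan) readout of AFP transcript, normalized to three housekeeping genes, fitted bidirectionally against 0.5% DMSO baseline. HepaRG cells received chemicals for 48 h in serum-free induction medium, top concentration 100 uM, half-log steps.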

[13] = read-out: BCL2L11 (gene 10018); assay: LTEA_HepaRG_BCL2L11: Life Technologies and Expression Analysis (LTEA) Assay for Bcl-2 (BCL2L11) gene using HepaRG (AID 2283473)
How it was run: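 BCL2L11 transcript levels are measured by Fluidigm qRT-PCR, normalized to three housekeeping genes. HepaRG cultures were plated 48 h, then treated 48 h with test chemical (top 100 uM, half-log, 0.5% DMSO vehicle); curves were fitted bidirectionally against DMSO.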

[14] = read-out: Apolipoprotein A-V (APOA5) gene, APOA5 (gene 116519); assay: LTEA_HepaRG_APOA5: Life Technologies and Expression Analysis (LTEA) Assay for Apolipoprotein A-V (APOA5) gene using HepaRG (AID 2283474)
How it was run: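 APOA5 transcript levels were quantified by qRT-PCR, normalized to three housekeeping genes, after 48 h chemical treatment of HepaRG cells (8 points, 100 uM maximum, half-log steps, 0.5% DMSO). Curves fitted in both directions against vehicle.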

[15] = read-out: Apoptosis regulator Bcl-2 (Homo sapiens) (UniProt P10415); assay: LTEA_HepaRG_BCL2: Life Technologies and Expression Analysis (LTEA) Assay for Bcl-2 gene using HepaRG (AID 2283475)
How it was run: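 qRT-PCR read-out (Fluidigm TaqMan) of BCL2 transcript, normalised to three housekeeping genes, after 48 h chemical exposure of HepaRG cells; 8-point half-log series, top 100 uM, 0.5% DMSO vehicle. Gain or loss of signal fitted relative to DMSO baseline.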

[16] = read-out: Bcl-2 (BID) gene, BID (gene 637); assay: LTEA_HepaRG_BID: Life Technologies and Expression Analysis (LTEA) Assay for Bcl-2 (BID) gene using HepaRG (AID 2283476)
How it was run: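 HepaRG, 48 h exposure, 8-pt half-log series, top 100 uM, 0.5% DMSO vehicle, duplicates. Readout: BID mRNA by TaqMan qRT-PCR; housekeeping-normalized; bidirectional curve fit vs DMSO baseline.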

[17] = read-out: Caspase-3 (Homo sapiens) (UniProt P42574); assay: LTEA_HepaRG_CASP3: Life Technologies and Expression Analysis (LTEA) Assay for cysteine-aspartic acid protease (CASP3) using HepaRG (AID 2283477)
How it was run: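 Expression of CASP3 was quantified by TaqMan qRT-PCR against three housekeeping genes (ACTB, GAPDH, POLR2A), bidirectionally versus 0.5% DMSO. HepaRG cultures received compounds in duplicate, top 100 uM with half-log steps, for 48 h in serum-free induction medium.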

[18] = read-out: Cytochrome P450 (CYP24A1), CYP24A1 (gene 1591); assay: LTEA_HepaRG_CYP24A1: Life Technologies and Expression Analysis (LTEA) Assay for Cytochrome P450 (CYP24A1) using HepaRG (AID 2283478)
How it was run: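 mRNA of CYP24A1 quantified by TaqMan qRT-PCR (ACTB/GAPDH/POLR2A normalization) after 48 h chemical exposure of HepaRG cells, top concentration 100 uM, half-log steps, 0.5% DMSO vehicle, duplicates. Curves fitted bidirectionally against DMSO baseline.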

[19] = read-out: Forkhead box O3 (FOXO3), FOXO3 (gene 2309); assay: LTEA_HepaRG_FOXO3: Life Technologies and Expression Analysis (LTEA) Assay for Forkhead box O3 (FOXO3) using HepaRG (AID 2283459)
How it was run: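 qRT-PCR readout of FOXO3 transcript, normalized to three housekeeping genes (ACTB, GAPDH, POLR2A); gain or loss fitted against 0.5% DMSO vehicle. HepaRG cells, 48 h chemical exposure, 8-point half-log series, top 100 uM.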

[20] = read-out: adenosine kinase (ADK) gene, ADK (gene 132); assay: LTEA_HepaRG_ADK: Life Technologies and Expression Analysis (LTEA) Assay for adenosine kinase (ADK) gene using HepaRG (AID 2283471)
How it was run: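 Read-out is ADK transcript level measured by qRT-PCR and normalised to three housekeeping genes. Cells are human HepaRG, dosed for 48 h at up to 100 uM in 0.5% DMSO. Gain or loss of signal is fitted against DMSO controls.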

Measured: outcome

Apoptosis regulator Bcl-2 (Homo sapiens), sequence (P10415 whole entry, looked up): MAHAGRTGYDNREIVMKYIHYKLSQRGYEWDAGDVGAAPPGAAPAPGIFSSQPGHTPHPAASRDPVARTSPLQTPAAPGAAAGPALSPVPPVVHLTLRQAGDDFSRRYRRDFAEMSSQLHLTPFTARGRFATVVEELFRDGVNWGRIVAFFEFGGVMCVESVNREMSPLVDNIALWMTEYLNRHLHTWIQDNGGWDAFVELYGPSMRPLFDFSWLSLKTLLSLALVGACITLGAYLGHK
Broad substrate specificity ATP-binding cassette transporter ABCG2 (Homo sapiens), sequence (Q9UNQ0 whole entry, looked up): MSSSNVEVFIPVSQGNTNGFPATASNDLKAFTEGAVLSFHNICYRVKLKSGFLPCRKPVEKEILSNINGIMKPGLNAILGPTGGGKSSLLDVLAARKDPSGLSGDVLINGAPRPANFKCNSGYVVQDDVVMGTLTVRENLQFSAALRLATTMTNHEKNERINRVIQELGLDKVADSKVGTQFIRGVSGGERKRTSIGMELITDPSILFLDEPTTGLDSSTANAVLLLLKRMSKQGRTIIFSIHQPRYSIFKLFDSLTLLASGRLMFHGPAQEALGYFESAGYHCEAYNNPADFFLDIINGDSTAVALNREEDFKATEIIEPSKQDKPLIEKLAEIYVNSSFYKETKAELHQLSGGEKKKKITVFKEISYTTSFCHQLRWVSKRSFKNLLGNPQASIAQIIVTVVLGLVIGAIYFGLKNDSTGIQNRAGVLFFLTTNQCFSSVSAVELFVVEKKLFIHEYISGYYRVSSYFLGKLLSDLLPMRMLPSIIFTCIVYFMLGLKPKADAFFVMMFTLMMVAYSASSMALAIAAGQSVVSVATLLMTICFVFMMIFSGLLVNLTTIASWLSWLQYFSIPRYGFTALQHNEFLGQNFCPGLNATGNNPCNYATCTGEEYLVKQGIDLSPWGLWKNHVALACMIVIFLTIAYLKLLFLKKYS
Caspase-3 (Homo sapiens), sequence (P42574 whole entry, looked up): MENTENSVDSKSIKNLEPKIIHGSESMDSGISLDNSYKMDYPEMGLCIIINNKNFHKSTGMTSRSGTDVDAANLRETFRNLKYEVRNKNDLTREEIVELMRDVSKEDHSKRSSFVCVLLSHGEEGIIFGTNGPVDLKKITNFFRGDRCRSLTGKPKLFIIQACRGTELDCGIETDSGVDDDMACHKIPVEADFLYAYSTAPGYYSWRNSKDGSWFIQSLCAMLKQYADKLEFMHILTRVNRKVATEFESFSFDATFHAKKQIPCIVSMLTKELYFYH

CCOC(=O)c1ccccc1C(=O)OCC
not listed: [19] | [20]
inactive: all other assays above

ClC(Cl)(Cl)c1ccccc1
not listed: [19] | [20]
inactive: all other assays above

CC(Cl)(Cl)C(=O)O
not listed: [18] | [19] | [20]
inactive: all other assays above

Nc1ccc(Cl)cc1
not listed: [20]
inactive: all other assays above

O=P1(N(CCCl)CCCl)NCCCO1 (centres undefined)
not listed: [19] | [20]
inactive: all other assays above

CN(C)C(=O)Cl
not listed: [19] | [20]
inactive: all other assays above

Cc1ccc([N+](=O)[O-])cc1C
not listed: [19] | [20]
inactive: all other assays above

ClC(Cl)c1ccccc1
not listed: [19] | [20]
inactive: all other assays above

COCCOCCO
not listed: [19]
inactive: all other assays above

O=[N+]([O-])c1ccc(Cl)c(Cl)c1
not listed: [19] | [20]
inactive: all other assays above

CCN(CC)c1ccccc1
not listed: [19] | [20]
inactive: all other assays above
